# Laboratory results: PubChem BioAssay AID504873 (The Scripps Research Institute Molecular Screening Center, 2011)
# Entries with a potency or affinity are not part of this list. Calls of active or inactive are those of the source. The rule behind the calls is not given here.
# Molecular target: Sphingosine 1-phosphate receptor 2 (Homo sapiens) (UniProt O95136)
# Experiment: S1P2 receptor agonists, human, late-stage follow-up, counter-screen for S1P4 agonist project, cell-based, fluorescence, set 2 (AID 504873)
# Chain of Sphingosine 1-phosphate receptor 2 (Homo sapiens) (O95136 whole entry, looked up): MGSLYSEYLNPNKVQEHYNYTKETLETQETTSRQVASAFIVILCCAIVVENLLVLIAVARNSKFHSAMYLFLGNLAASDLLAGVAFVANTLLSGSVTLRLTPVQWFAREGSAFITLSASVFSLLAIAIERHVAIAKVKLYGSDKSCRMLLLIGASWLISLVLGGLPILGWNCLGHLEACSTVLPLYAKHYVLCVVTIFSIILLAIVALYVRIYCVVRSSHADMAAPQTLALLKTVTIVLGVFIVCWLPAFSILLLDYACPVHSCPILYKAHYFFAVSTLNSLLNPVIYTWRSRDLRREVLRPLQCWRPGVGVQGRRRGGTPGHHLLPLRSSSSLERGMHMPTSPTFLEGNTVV
structure (smiles),measurement,value
CC/N=C1/SC(=Cc2cc(C)n(Cc3ccccc3OC)c2C)C(=O)N1CC,outcome,inactive
